Test results taken from article PMC7862700, “An all-to-all approach to the identification of sequence-specific readers for epigenetic DNA modifications on cytosine”.

Legend:
Test in all cases: DAPPL (digital affinity profiling via proximity ligation, sequencing); 10 mM Tris-HCl pH 7.5, 50 mM NaCl, 1 mM DTT, 4% glycerol, room temperature, 30 min; GST-TFs on glutathione beads, 16-mer random dsDNA library, 0.1% formaldehyde crosslink after washing; high values mean tight binding
Conditions in all cases: protein: recombinant; tags: N-terminal GST; dsDNA, one strand shown
FLI1 = biological target: T1, FLI1 (Homo sapiens, UniProt Q01543 1-452)
T1 sequence: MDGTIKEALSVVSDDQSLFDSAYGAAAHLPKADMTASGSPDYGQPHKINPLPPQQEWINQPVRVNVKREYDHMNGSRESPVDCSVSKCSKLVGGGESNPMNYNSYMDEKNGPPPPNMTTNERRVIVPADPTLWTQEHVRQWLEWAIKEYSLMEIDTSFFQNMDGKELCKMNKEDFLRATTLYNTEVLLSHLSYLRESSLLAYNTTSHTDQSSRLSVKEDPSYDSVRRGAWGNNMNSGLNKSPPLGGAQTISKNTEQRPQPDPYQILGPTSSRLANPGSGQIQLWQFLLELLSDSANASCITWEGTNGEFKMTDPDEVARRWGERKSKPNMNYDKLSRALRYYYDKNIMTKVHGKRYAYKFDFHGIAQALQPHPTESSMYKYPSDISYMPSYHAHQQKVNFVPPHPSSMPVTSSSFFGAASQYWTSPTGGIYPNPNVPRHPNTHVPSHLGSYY
Method in brief: (§1)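 Binding signal is defined as a hexamer's read frequency for one factor over its frequency for the tag-only sample. To obtain reads, GST-fused human transcription factors were expressed in yeast, captured on glutathione beads, barcoded with DNA and pooled with that sample. Pools met 200 nmole of a 16-mer random double-stranded DNA library in Tris/NaCl/DTT/glycerol buffer for 30 min at room temperature before washing, 0.1% formaldehyde crosslinking, proximity ligation (BsaI/T4 ligase, 1 h, 37 °C), PCR and Illumina NextSeq500 sequencing.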

ELK1 = biological target: T2, ELK1 (Homo sapiens, UniProt P19419 1-428)
T2 sequence: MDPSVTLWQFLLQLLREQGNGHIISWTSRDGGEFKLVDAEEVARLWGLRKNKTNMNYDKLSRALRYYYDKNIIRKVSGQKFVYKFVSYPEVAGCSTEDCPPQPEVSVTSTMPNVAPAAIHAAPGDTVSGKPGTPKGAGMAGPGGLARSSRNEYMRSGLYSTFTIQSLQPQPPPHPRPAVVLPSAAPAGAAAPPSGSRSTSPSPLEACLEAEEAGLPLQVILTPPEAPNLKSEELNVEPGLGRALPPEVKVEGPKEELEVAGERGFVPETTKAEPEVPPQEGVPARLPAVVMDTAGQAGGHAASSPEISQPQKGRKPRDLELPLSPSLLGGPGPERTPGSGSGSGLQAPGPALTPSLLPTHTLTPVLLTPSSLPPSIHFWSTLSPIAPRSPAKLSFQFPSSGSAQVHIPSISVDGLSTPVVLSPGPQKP
Method in brief: as §1

GABPA = biological target: T3, GABPA (Homo sapiens, UniProt Q06546 1-454)
T3 sequence: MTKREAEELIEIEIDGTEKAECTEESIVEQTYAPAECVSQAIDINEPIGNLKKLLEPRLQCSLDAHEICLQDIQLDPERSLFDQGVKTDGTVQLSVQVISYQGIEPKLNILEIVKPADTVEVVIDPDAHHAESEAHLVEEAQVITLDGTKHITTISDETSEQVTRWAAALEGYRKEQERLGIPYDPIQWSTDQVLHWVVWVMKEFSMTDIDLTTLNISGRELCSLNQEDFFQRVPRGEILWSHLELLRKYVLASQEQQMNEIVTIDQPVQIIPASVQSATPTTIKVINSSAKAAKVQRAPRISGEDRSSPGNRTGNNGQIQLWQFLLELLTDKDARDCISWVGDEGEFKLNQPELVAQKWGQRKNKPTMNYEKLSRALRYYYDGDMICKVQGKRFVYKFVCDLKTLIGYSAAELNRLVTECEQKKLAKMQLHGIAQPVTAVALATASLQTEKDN
Method in brief: as §1

ERG = biological target: T4, ERG (Homo sapiens, UniProt P11308 1-479)
T4 sequence: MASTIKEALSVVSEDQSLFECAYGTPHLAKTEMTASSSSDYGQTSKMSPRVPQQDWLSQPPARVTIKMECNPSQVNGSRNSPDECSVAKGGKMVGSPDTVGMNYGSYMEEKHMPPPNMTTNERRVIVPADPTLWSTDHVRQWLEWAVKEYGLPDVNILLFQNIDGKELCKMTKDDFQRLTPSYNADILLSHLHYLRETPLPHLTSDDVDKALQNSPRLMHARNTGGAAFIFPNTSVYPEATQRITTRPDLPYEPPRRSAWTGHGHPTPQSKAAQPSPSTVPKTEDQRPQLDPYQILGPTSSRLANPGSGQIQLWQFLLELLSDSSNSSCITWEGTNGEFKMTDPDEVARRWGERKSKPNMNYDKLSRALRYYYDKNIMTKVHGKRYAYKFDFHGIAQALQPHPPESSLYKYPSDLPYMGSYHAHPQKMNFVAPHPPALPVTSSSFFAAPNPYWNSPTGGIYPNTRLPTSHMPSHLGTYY
Method in brief: as §1

ELF1 = ELF1 (Homo sapiens, UniProt P32519 1-619)
Method in brief: as §1

EHF = biological target: T5, EHF (Homo sapiens, UniProt Q9NZC4 1-300)
T5 sequence: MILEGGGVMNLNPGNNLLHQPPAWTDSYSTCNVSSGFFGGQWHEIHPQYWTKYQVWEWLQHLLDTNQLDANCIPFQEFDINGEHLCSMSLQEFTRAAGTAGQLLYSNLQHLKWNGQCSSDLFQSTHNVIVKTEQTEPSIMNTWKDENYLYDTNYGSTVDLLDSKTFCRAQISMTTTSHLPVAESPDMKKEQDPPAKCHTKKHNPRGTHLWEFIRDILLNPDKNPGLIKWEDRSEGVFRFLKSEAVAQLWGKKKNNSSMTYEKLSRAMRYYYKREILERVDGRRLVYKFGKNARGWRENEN
Method in brief: as §1

SPI1 = SPI1 (Homo sapiens, UniProt P17947 1-270)
Method in brief: as §1

SPIB = SPIB (Homo sapiens, UniProt Q01892 1-262)
Method in brief: as §1

ELK3 = biological target: T6, ELK3 (Homo sapiens, UniProt P41970 1-407)
T6 sequence: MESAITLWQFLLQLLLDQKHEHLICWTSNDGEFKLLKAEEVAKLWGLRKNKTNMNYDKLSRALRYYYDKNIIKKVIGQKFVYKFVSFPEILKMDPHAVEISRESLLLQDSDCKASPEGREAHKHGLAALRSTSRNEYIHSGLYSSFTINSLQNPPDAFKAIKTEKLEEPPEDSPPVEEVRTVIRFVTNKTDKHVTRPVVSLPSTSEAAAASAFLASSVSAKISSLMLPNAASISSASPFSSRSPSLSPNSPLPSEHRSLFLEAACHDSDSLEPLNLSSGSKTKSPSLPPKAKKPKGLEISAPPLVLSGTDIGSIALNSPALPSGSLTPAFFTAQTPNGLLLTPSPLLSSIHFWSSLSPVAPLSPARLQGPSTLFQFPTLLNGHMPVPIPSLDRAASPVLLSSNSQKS
Method in brief: as §1

Chain of ELF1 (P32519 whole entry): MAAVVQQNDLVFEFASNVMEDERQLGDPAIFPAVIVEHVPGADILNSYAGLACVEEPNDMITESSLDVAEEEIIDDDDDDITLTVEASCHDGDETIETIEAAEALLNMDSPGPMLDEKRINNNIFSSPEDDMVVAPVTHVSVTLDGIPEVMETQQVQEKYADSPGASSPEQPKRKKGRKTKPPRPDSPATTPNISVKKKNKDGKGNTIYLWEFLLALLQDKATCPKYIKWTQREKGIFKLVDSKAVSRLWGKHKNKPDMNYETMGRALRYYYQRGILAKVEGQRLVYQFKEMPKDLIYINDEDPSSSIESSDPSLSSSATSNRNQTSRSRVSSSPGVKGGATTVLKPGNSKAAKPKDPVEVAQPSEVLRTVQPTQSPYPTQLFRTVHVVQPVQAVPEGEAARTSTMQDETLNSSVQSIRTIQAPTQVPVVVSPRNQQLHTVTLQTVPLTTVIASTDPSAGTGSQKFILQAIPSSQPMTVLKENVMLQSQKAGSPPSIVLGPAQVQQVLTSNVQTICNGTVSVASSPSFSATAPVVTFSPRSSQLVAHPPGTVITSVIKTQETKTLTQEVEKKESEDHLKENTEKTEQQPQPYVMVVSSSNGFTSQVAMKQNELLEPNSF
Chain of SPIB (Q01892 whole entry): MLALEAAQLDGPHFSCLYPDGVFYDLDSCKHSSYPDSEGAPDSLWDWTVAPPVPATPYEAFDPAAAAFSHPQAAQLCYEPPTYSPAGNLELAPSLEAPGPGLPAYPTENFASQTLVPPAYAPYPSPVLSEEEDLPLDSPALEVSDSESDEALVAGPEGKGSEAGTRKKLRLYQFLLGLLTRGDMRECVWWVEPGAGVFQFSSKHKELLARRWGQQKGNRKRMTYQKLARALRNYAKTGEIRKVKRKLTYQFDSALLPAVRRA

ATGAGC
binding signal (FLI1): 1.11 fold enrichment (6-mer frequency, TF over GST control) | binding signal (ELK1): 1.27 fold enrichment (6-mer frequency, TF over GST control) | binding signal (GABPA): 1.33 fold enrichment (6-mer frequency, TF over GST control) | binding signal (ERG): 1.2 fold enrichment (6-mer frequency, TF over GST control) | binding signal (ELF1): 1.24 fold enrichment (6-mer frequency, TF over GST control) | binding signal (EHF): 1.18 fold enrichment (6-mer frequency, TF over GST control) | binding signal (SPI1): 1.13 fold enrichment (6-mer frequency, TF over GST control) | binding signal (SPIB): 1.24 fold enrichment (6-mer frequency, TF over GST control) | binding signal (ELK3): 1.19 fold enrichment (6-mer frequency, TF over GST control)

ATACAC
binding signal (FLI1): 1.18 fold enrichment (6-mer frequency, TF over GST control) | binding signal (ELK1): 1.19 fold enrichment (6-mer frequency, TF over GST control) | binding signal (GABPA): 1.25 fold enrichment (6-mer frequency, TF over GST control) | binding signal (ERG): 1.25 fold enrichment (6-mer frequency, TF over GST control) | binding signal (ELF1): 1.19 fold enrichment (6-mer frequency, TF over GST control) | binding signal (EHF): 1.22 fold enrichment (6-mer frequency, TF over GST control) | binding signal (SPI1): 1.23 fold enrichment (6-mer frequency, TF over GST control) | binding signal (SPIB): 1.23 fold enrichment (6-mer frequency, TF over GST control) | binding signal (ELK3): 1.21 fold enrichment (6-mer frequency, TF over GST control)

CGAACC
binding signal (FLI1): 1.1 fold enrichment (6-mer frequency, TF over GST control) | binding signal (ELK1): 1.29 fold enrichment (6-mer frequency, TF over GST control) | binding signal (GABPA): 1.22 fold enrichment (6-mer frequency, TF over GST control) | binding signal (ERG): 1.15 fold enrichment (6-mer frequency, TF over GST control) | binding signal (ELF1): 1.23 fold enrichment (6-mer frequency, TF over GST control) | binding signal (EHF): 1.19 fold enrichment (6-mer frequency, TF over GST control) | binding signal (SPI1): 1.17 fold enrichment (6-mer frequency, TF over GST control) | binding signal (SPIB): 1.13 fold enrichment (6-mer frequency, TF over GST control) | binding signal (ELK3): 1.21 fold enrichment (6-mer frequency, TF over GST control)

ATGAAC
binding signal (FLI1): 1.31 fold enrichment (6-mer frequency, TF over GST control) | binding signal (ELK1): 1.28 fold enrichment (6-mer frequency, TF over GST control) | binding signal (GABPA): 1.27 fold enrichment (6-mer frequency, TF over GST control) | binding signal (ERG): 1.19 fold enrichment (6-mer frequency, TF over GST control) | binding signal (ELF1): 1.27 fold enrichment (6-mer frequency, TF over GST control) | binding signal (EHF): 1.32 fold enrichment (6-mer frequency, TF over GST control) | binding signal (SPI1): 1.21 fold enrichment (6-mer frequency, TF over GST control) | binding signal (SPIB): 1.27 fold enrichment (6-mer frequency, TF over GST control) | binding signal (ELK3): 1.44 fold enrichment (6-mer frequency, TF over GST control)

ATCCGG
binding signal (FLI1): 2.65 fold enrichment (6-mer frequency, TF over GST control) | binding signal (ELK1): 2.59 fold enrichment (6-mer frequency, TF over GST control) | binding signal (GABPA): 2.37 fold enrichment (6-mer frequency, TF over GST control) | binding signal (ERG): 3.22 fold enrichment (6-mer frequency, TF over GST control) | binding signal (ELF1): 2.29 fold enrichment (6-mer frequency, TF over GST control) | binding signal (EHF): 2.65 fold enrichment (6-mer frequency, TF over GST control) | binding signal (SPI1): 2.37 fold enrichment (6-mer frequency, TF over GST control) | binding signal (SPIB): 2.77 fold enrichment (6-mer frequency, TF over GST control) | binding signal (ELK3): 2.66 fold enrichment (6-mer frequency, TF over GST control)

ACTAGC
binding signal (FLI1): 1.23 fold enrichment (6-mer frequency, TF over GST control) | binding signal (ELK1): 1.18 fold enrichment (6-mer frequency, TF over GST control) | binding signal (GABPA): 1.26 fold enrichment (6-mer frequency, TF over GST control) | binding signal (ERG): 1.21 fold enrichment (6-mer frequency, TF over GST control) | binding signal (ELF1): 1.15 fold enrichment (6-mer frequency, TF over GST control) | binding signal (EHF): 1.11 fold enrichment (6-mer frequency, TF over GST control) | binding signal (SPI1): 1.28 fold enrichment (6-mer frequency, TF over GST control) | binding signal (SPIB): 1.22 fold enrichment (6-mer frequency, TF over GST control) | binding signal (ELK3): 1.1 fold enrichment (6-mer frequency, TF over GST control)

AGTATT
binding signal (FLI1): 1.12 fold enrichment (6-mer frequency, TF over GST control) | binding signal (ELK1): 1.19 fold enrichment (6-mer frequency, TF over GST control) | binding signal (GABPA): 1.1 fold enrichment (6-mer frequency, TF over GST control) | binding signal (ERG): 1.2 fold enrichment (6-mer frequency, TF over GST control) | binding signal (ELF1): 1.14 fold enrichment (6-mer frequency, TF over GST control) | binding signal (EHF): 1.15 fold enrichment (6-mer frequency, TF over GST control) | binding signal (SPI1): 1.1 fold enrichment (6-mer frequency, TF over GST control) | binding signal (SPIB): 1.17 fold enrichment (6-mer frequency, TF over GST control) | binding signal (ELK3): 1.14 fold enrichment (6-mer frequency, TF over GST control)
